Screening data from PubChem.
ADAM10 inh: inhibits human ADAM10 | O14672 | recombinant ADAM10, EDANS/DABCYL FRET peptide cleavage, 3 h | inhibition, % at 7 µM | 0.62% of 370,000 active;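 active = inhibition above a per-campaign cutoff equal to the mean of compounds falling between control-based bounds plus 3 SD, cut at about 20% in these data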;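 also: 0% = DMSO wells while the 100% control is not disclosed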
Target sequence (O14672 214-748 limits assumed): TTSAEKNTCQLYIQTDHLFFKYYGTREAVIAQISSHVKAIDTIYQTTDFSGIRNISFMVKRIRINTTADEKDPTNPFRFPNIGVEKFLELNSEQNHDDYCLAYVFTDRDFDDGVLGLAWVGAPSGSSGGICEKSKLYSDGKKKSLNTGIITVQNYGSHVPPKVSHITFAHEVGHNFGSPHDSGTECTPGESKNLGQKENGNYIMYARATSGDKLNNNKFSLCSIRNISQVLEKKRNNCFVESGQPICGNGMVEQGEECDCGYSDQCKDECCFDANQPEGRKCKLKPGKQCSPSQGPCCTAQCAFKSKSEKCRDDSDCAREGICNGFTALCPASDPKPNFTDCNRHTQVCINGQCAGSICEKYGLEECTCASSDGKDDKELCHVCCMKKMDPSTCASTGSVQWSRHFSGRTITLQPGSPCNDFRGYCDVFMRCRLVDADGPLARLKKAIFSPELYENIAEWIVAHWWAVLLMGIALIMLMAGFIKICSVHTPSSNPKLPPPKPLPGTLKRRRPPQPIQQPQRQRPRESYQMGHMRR
aDG glyco act: alpha-DG glycosylation activation; AID 624168; 0.22% of 360,000 active; Pro5-aDG cells, alpha-DG glycosylation AlphaScreen (IIH6); 0% Pro5, 100% B10-LARGE cell signal; activation, % at 10 µM;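 active = activation of at least 8% versus controls, or a plate z-score of at least 8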;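 also: Pro5 are CHO cells carrying HIG-tagged alpha-DG that lacks glycosylation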
FAS-TE inh: blocks the thioesterase domain of human fatty acid synthase; inhibition, % at 15 µM; recombinant FAS-TE, OMFH fluorogenic substrate, fluorescence endpoint; P49327; 0.67% of 360,000 active;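 active = compounds whose normalised, plate-corrected inhibition of enzyme fluorescence in the single-dose primary screen is 50% or more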;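 also: 0% = DMSO with enzyme and 100% = substrate without enzyme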
ADAM17 inh: ADAM17 inhibition, QFRET primary screen; inhibition, % at 6.95 µM; 0.83% of 370,000 active; recombinant ADAM17, EDANS/DABCYL FRET peptide cleavage;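 active = inhibition above the mean of compounds lying between control limits plus 3 SD, set per campaign, cut at about 8.5% in these data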;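 also: 0% = DMSO-only wells as the low control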
NR3A LBD binder: NR3A (human) ligand-binding domain modulation; NR3A LBD differential scanning fluorimetry, Tm shift; 0% = protein alone, 100% = glycine-bound protein; Tm shift relative to glycine control, % at 25 µM; 2.5% of 340,000 active;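 active = melting temperature shift of at least 10% of the positive control shift, at one fixed dose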
ADAM10 confirm: human ADAM10 inhibition, confirmation; shares compounds with ADAM10 inh; ADAM10 QFRET peptide cleavage, EDANS fluorescence; inhibition, % at 6.95 µM; 1% of 2,100 active; AID 743208;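 active = inhibition above about 20% chosen separately for each screening run, limit read from the data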;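 also: 0% = DMSO wells and 100% = marimastat wells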
ADAM17 ctr: inhibits human ADAM17 in ADAM10 exosite counter-screen. shares compounds with ADAM10 inh. 0.5% of 2,100 active. inhibition, % at 6.95 µM. ADAM17 QFRET peptide cleavage, EDANS fluorescence;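 active = mean triplicate inhibition above the solvent-only control wells' mean plus 3 SD, cut at about 12% in these data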;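 also: 0% = DMSO wells and 100% = marimastat wells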
ADAM10 ctr: ADAM10 inhibition, counter-screen for ADAM17 exosite hits; shares compounds with ADAM17 inh; recombinant ADAM10, EDANS/DABCYL FRET peptide cleavage, 3 h; inhibition, % at 6.95 µM; 47% of 2,900 active;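 active = mean inhibition over the triplicate runs exceeds the activity threshold set in the earlier primary screen, cut at about 20% in these data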;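 also: 0% = DMSO wells and 100% = marimastat wells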
ADAM17 confirm: confirmation of inhibitors of human ADAM17. recombinant ADAM17, EDANS/DABCYL QFRET peptide cleavage. 65% of 2,900 active. shares compounds with ADAM17 inh. inhibition, % at 6.95 µM;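 active = mean inhibition across replicates above the hit cutoff set in the primary screen, cut at about 8.5% in these data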;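 also: 0% = DMSO wells and 100% = marimastat wells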
Numbers without * were called inactive. An excerpt weighted towards active compounds, which were near 4% of everything screened.

How did COC(=O)c1ccc(N2CCC(c3cc(-c4ccc(OC)cc4)n[nH]3)CC2)c([N+](=O)[O-])c1 do in these assays?
ADAM10 inh: 29*; aDG glyco act: 4; FAS-TE inh: 29; ADAM17 inh: 12*; NR3A LBD binder: -1; ADAM10 confirm: 11; ADAM17 ctr: 3; ADAM10 ctr: 35*; ADAM17 confirm: 18*

How did COc1ccc(NC(C)C(=O)Nc2ccc(C#N)cc2)cc1Cl (stereo not given) do in these assays?
ADAM10 inh: 7; aDG glyco act: 0; FAS-TE inh: 5; ADAM17 inh: -4; NR3A LBD binder: -8

How did COc1ccc(C(C)C)cc1-c1cc(C(=O)NCc2cccc(C(F)(F)F)c2)[nH]n1 do in these assays?
ADAM10 inh: 1; aDG glyco act: 1; FAS-TE inh: 16; ADAM17 inh: 1

How did CCN(CC(=O)Nc1cccc(OC)c1)CC(=O)Nc1ccc(Br)c(C)c1 do in these assays?
ADAM10 inh: 23*; aDG glyco act: 0; FAS-TE inh: 29; ADAM17 inh: 12*; NR3A LBD binder: 8; ADAM10 confirm: 2; ADAM17 ctr: 1; ADAM10 ctr: 45*; ADAM17 confirm: 16*

Results for Nc1nc(-c2ccccc2)c(N=Nc2ccccc2Cl)s1 ?
ADAM10 inh: 26*; aDG glyco act: -1; FAS-TE inh: 25; ADAM17 inh: 16*; NR3A LBD binder: 3; ADAM10 confirm: 14; ADAM17 ctr: 5; ADAM10 ctr: 40*; ADAM17 confirm: 25*

What do the screens show for `ClCCN1C2=NCCCN2c2ccccc21`?
ADAM10 inh: -3; aDG glyco act: 0; FAS-TE inh: -3; ADAM17 inh: 1; NR3A LBD binder: 0

Results for O=C(CNc1cccc(Br)c1)Nc1ccc(S(=O)(=O)N2CCCCC2)cc1 ?
ADAM10 inh: 27*; aDG glyco act: 0; FAS-TE inh: 26; ADAM17 inh: 16*; ADAM10 confirm: 8; ADAM17 ctr: 3; ADAM10 ctr: 32*; ADAM17 confirm: 21*

Results for CC(C)Cn1c(-c2ccc(Br)cc2)c[nH]c1=S ?
ADAM10 inh: 26*; aDG glyco act: 0; FAS-TE inh: 6; ADAM17 inh: 14*; NR3A LBD binder: 2; ADAM10 confirm: 1; ADAM17 ctr: 0; ADAM10 ctr: 6; ADAM17 confirm: 9.0*

How did O=C(COc1ncnc2c1cnn2-c1ccccc1)Nc1ccc(S(=O)(=O)N2CCCCC2)cc1 do in these assays?
ADAM10 inh: 21*; aDG glyco act: 0; FAS-TE inh: 21; ADAM17 inh: 9.8*; NR3A LBD binder: 18*; ADAM10 confirm: 2; ADAM17 ctr: 1; ADAM10 ctr: 33*; ADAM17 confirm: 17*

Results for CCOC(=O)C1CCCN(C(=O)c2cccc(S(=O)(=O)N(C)c3ccc(OC)cc3)c2)C1 (stereo not given) ?
ADAM10 inh: 1; aDG glyco act: 1; FAS-TE inh: -2; ADAM17 inh: -1; NR3A LBD binder: 0

What do the screens show for `COc1cccc(OC(=O)c2ccccc2)c1OC(=O)c1ccccc1`?
ADAM10 inh: 27*; aDG glyco act: 0; FAS-TE inh: 32; ADAM17 inh: 15*; NR3A LBD binder: 0; ADAM10 confirm: 2; ADAM17 ctr: 2; ADAM10 ctr: 11; ADAM17 confirm: 8

Results for CS(=O)(=O)c1ccccc1C(=O)Nc1ccc(-c2nc3ccccc3o2)cc1 ?
ADAM10 inh: -5; aDG glyco act: 0; FAS-TE inh: 2; ADAM17 inh: -2; NR3A LBD binder: -3
